SMARCA2 activ = SMARCA2 (BRM) function activators, primary screen, cell-based, luminescence, high throughput; activation, % at 9.1 µM; hit rate 1% among 370,000; MG213 cells, MMTV-luciferase reporter, dexamethasone, overnight; in the data active = activation above about 7.8%;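 note: 0% = vehicle wells and 100% = reference activator wells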
DAX1 inh-1 = DAX1 (NR0B1) inhibitors on StAR promoter, primary screen, cell-based, luminescence, SF-1 (NR5A1), full-length DAX-1 | HEK293T StAR-luciferase reporter, SF-1/DAX-1 repression relief | inhibition, % at 6.8 µM | hit rate 1.1% among 370,000;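 active = inhibition above the mean over all tested compounds plus 3 SD, cut at about 3.6% in these data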;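 note: 0% = DAX-1 cells with DMSO and 100% = cells lacking DAX-1 with DMSO; higher inhibition means more luminescence from relief of DAX-1 repression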
DAX1 inh-2 = DAX1 (NR0B1) inhibitors, primary screen, cell-based, HEK293, Gal4-DAX1, luciferase luminescence. Nuclear receptor subfamily 0 group B member 1 (Homo sapiens), P51843. HEK293 Gal4-DAX1 luciferase reporter. inhibition, % at 6.75 µM. hit rate 0.99% among 340,000;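 active = inhibition above the mean over all tested compounds plus 3 SD, cut at about 4.2% in these data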;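 note: 0% = DAX1-transfected cells with DMSO and 100% = empty-vector control cells with DMSO; inhibition shows as a rise in luminescence from relieved DAX1 repression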
Target sequence (P51843 207-470 limits assumed): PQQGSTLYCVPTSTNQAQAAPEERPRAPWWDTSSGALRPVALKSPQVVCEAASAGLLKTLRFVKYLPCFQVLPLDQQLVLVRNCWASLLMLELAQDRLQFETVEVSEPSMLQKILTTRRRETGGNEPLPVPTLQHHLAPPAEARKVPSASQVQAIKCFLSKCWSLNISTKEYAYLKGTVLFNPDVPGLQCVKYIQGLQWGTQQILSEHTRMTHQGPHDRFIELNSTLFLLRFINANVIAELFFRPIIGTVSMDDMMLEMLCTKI
hcDAF12 agonist = H. contortus DAF-12 nuclear receptor activators, primary screen, cell-based, luminescence, HEK293, lit1-tk-luc reporter. AID 652067, 2013. activation, % at 6.8 µM. hit rate 1.4% among 370,000. HEK293 hcDAF-12 lit1-tk-luc reporter; 0% DMSO, 100% Δ7-dafachronic acid;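 active = activation above the mean of all tested compounds plus 3 SD, cut at about 5.5% in these data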;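 note: 100% = response to 3 µM Δ7-dafachronic acid high control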
hgDAF12 agonist = H. glycines DAF-12 receptor agonists, primary screen, cell-based, luminescence, HEK293, GAL4 fusion, UAS-luciferase | AID 687014, 2013 | Nuclear hormone receptor DAF-12 (Heterodera glycines), GAL4 fusion | activation, % at 6.8 µM | HEK293 GAL4-hgDAF12 UAS-luciferase reporter, agonist luminescence; normalized to butyrate control | hit rate 1.8% among 370,000;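 active = activation above a cutoff set at the mean of all screened compounds plus 3 SD, cut at about 10% in these data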;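 note: 0% = DMSO wells and 100% = sodium butyrate wells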
ssDAF-12 act = S. stercoralis DAF-12 nuclear receptor activators, primary screen, cell-based, luminescence, HEK293, GRIP1 co-expression, lit1-tk-luc; Nuclear hormone receptor DAF-12 (Strongyloides stercoralis); HEK293 ssDAF-12/GRIP1 lit1-tk-luc reporter; % of 3 µM dafachronic acid response; activation, % at 6.8 µM; hit rate 1% among 370,000;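 active = activation above the mean over all tested compounds plus 3 SD, cut at about 0.9% in these data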;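 note: 0% = DMSO-only wells and 100% = 3 µM delta7-dafachronic acid wells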
Starred values were filed as active, the others as inactive; . = no result shown. Only some compounds are listed: those with a hit (about 4.8% of all), similar ones and a draw of the others.

SMILES	SMARCA2 activ	DAX1 inh-1	DAX1 inh-2	hcDAF12 agonist	hgDAF12 agonist	ssDAF-12 act
CCN(CC)c1nc(-c2ccccc2)nc2ccccc12	-1.7	-0.4	-1.4	-0.2	1.4	-1.6
O=C(c1cc(-c2cccc(Cl)c2)on1)N1CCOCC1	2.2	0.6	-0.1	0.9	11.0*	0.7
O=C(Nc1ccc(Cl)cc1Cl)c1cc2ccccc2o1	4.4	1.6	2.3	4.6	7.1	2.2*
Cc1nc(C(F)(F)F)ccc1C(=O)Nc1ccc(C(F)(F)F)cn1	-0.4	0.1	-0.9	1.3	0.3	-0.8
COC(=O)C1CN(C(=O)C(C)Oc2cc(C)ccc2C(C)C)c2ccccc2O1 (centres undefined)	-1.0	0.3	0.8	-1.9	1.2	-0.9
CCn1cnc2scc(-c3ccc(OC)cc3)c2c1=O	-0.6	-1.2	-0.3	-1.6	1.2	-0.9
Cc1ccccc1C(=O)N1CCC(C(=O)OCc2nc(N)nc(Nc3ccccc3)n2)CC1	5.5	-0.2	1.6	-0.5	4.5	-1.2
CC(C)[C@H](NC(=O)c1ccccc1Cl)C(=O)OCc1cc([N+](=O)[O-])cc2c1OCOC2	-1.9	-0.1	-1.2	-1.4	-1.4	1.0*
CCc1ccc(N2CN=c3s/c(=C\c4ccccc4)c(=O)n3C2)cc1	-1.4	-0.1	5.3*	-2.6	1.2	-1.8
COC(=O)c1cnn(-c2nc3c(C)cccc3s2)c1C	-0.5	-0.3	0.6	5.9*	2.3	0.4
CCc1ccccc1NC(=O)COc1ccc2c(c1)OCO2	0.9	0.1	2.4	-2.1	0.8	-1.6
COC(=O)c1ccc(-c2n[nH]c(=O)c3ccccc23)cc1	1.7	0.3	-0.3	-1.7	-0.2	-1.2
COc1ccccc1C(=O)N/N=C(\C)c1ccc(NC(=O)Cc2ccccc2)cc1	-0.4	1.6	1.0	5.2	7.3	-0.2
CCn1ccnc1CN(C)Cc1cn(C)nc1-c1ccccc1F	2.7	0.3	-0.3	-0.7	-1.1	-1.1
CCc1nnc(NC(=O)c2ccc(C)o2)s1	6.5	2.9	0.0	1.1	5.8	-0.4
CC(NC(=O)CN1C(=O)NC2(CCCCCCC2)C1=O)c1ccccc1 (centres undefined)	2.0	-0.9	0.2	2.3	-1.1	-0.2
O=C(Nc1ccc2c(c1)OCCO2)c1cnn(-c2ccccc2)n1	4.7	4.2*	-0.4	1.4	9.7	0.0
CC(=O)c1cccc(NS(=O)(=O)c2ccc(N/C=C\C(=O)c3ccc(C)cc3)cc2)c1	2.5	0.7	-2.5	1.0	3.3	-0.2
CCCCN(C(=O)c1oc2ccc(OCC)cc2c1C)c1c(N)n(CC(C)C)c(=O)[nH]c1=O	-1.9	4.2*	0.0	1.9	-0.1	-0.8
Cc1ccc(/C=N/n2c(C)nc3ccccc3c2=O)o1	3.5	0.1	4.5*	0.9	1.7	-1.3
CC/C(C)=N/N1C(=O)c2ccccc2NC1(C)CC (centres undefined)	1.9	0.3	6.2*	1.0	6.6	-1.3
CCn1cc(C(=O)NCC(OC)OC)c(=O)c2cc(S(=O)(=O)N3CCC(C)CC3)ccc21	-3.2	-0.3	-0.1	-1.3	1.9	-0.9
Cc1ccc2nc(-c3cccnc3)oc2c1	5.9	0.7	1.8	4.5	7.8	-0.5
CC(C)(C)c1ccc(S(=O)(=O)N2CCC(c3nc4ccc(Cl)cc4[nH]3)CC2)cc1	-2.0	-0.1	-0.6	-0.1	-1.0	-1.8
CC(C)COc1ccc(CNC(=S)Nc2ccccc2)cc1Cl	-2.4	-0.9	-1.4	-2.2	-2.9	-1.3
SMILES	SMARCA2 activ	DAX1 inh-1	DAX1 inh-2	hcDAF12 agonist	hgDAF12 agonist	ssDAF-12 act
COc1ccc(OC)c(C(C)NC(=O)c2ccc(Br)cc2)c1 (centres undefined)	-1.8	-0.4	8.4*	-0.2	0.5	-1.6
CC(=O)Nc1ccc(-c2nc3cc(Cl)ccc3o2)cc1	3.3	3.2	5.5*	5.5	10.8*	0.5
CC(C)(C)SCCNC(=O)c1ccccc1	6.3	1.9	2.6	1.5	7.1	0.1
COc1ccccc1Nc1nc(-c2c(C)[nH]c3ccccc23)cs1	0.0	-0.6	0.4	5.3	1.1	1.3*
COC(=O)c1sccc1NC(=O)CSc1ccccc1N	-1.7	0.1	4.8*	0.0	-1.0	-0.8
c1ccc(-c2cnc(-c3ccccc3)nc2)cc1	4.9	2.3	1.9	4.8	10.6*	0.7
O=C(O)c1ccc(S(=O)(=O)c2ccc3c(c2)C(=O)N(NC(=O)c2ccccc2)C3=O)cc1	1.3	1.5	1.0	0.7	12.0*	-0.6
CCc1ccc2oc(C(=O)Nc3cccnc3)c(C)c2c1	.	.	5.1*	.	.	.
O=C(COC(=O)CCNS(=O)(=O)c1ccc2c(c1)OCCO2)NC1CCCc2ccccc21 (centres undefined)	0.0	-0.3	3.4	-1.8	1.3	-1.3
COc1ccc(CNC(=O)[C@H](C)NC(=O)C2CCN(C(=O)[C@H](CCSC)NC(=O)OC(C)(C)C)CC2)cc1	0.8	1.2	6.2*	-1.4	-1.6	-1.7
O=C(O)Cn1c(O)c(C2=c3ccccc3=NC2=O)sc1=O	-2.9	0.4	-0.4	5.1	1.5	0.1
O=C(NCc1ccc(F)cc1)c1cc2c(s1)CCCC2	-0.3	-0.6	7.0*	-2.6	4.1	-1.1
CCC(=O)Nc1cccc2ccccc12	-2.7	-0.1	1.5	-0.6	0.3	-1.6
Cc1ccc(C2=CC(c3cccs3)n3nnnc3N2)cc1 (centres undefined)	-0.2	-0.3	1.1	3.5	1.8	1.0*
COc1ccccc1OC(=O)c1ccc(S(=O)(=O)N(C)C)cc1	1.8	0.0	5.2*	-0.9	2.7	-1.4
Cc1cc(C(=O)N/N=C/c2ccncc2)c(C)o1	1.6	0.2	4.8*	-0.9	0.7	-1.1
CCN(CC)S(=O)(=O)c1ccc(Cl)c(NC(=O)COc2ccccc2[N+](=O)[O-])c1	-2.8	-0.3	0.2	0.9	-0.6	-0.6
OC(c1ccc(F)cc1)c1ncc(-c2ccc3ccccc3c2)[nH]1 (centres undefined)	7.1	1.3	.	2.9	11.0*	-1.1
CN=c1scc(C)n1/N=C/c1ccc2c(c1)OCO2	4.8	5.6*	-1.5	9.6*	11.0*	0.3
CC(=C1C(=O)c2ccccc2C1=O)N1CCc2ccccc2C1	7.9*	0.7	0.5	5.7*	3.5	-0.7
COc1ccc(-c2nc(NC(=O)C3CC(=O)N(c4ccc5c(c4)OCCO5)C3)sc2C)cc1 (centres undefined)	-6.8	-2.7	-4.0	-6.3	-6.6	-3.0
